Compound activity: PubChem BioAssay, National Center for Advancing Translational Sciences (NCATS)
Cruzain Triton: blocks cruzain activity in presence of Triton detergent. P25779. purified cruzain, Z-FR-AMC fluorescence, 0.01% Triton. Potency, µM, inactives show max response, negative = inhibition, hits mostly inhibitors. hit rate 0.43% among 200,000. AID 1478;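 note: plate controls were neutral wells for no effect and buffer without enzyme for full effect; nearly all actives have a fitted effect of over 40% in size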
Target sequence (P25779 123-467 limits assumed): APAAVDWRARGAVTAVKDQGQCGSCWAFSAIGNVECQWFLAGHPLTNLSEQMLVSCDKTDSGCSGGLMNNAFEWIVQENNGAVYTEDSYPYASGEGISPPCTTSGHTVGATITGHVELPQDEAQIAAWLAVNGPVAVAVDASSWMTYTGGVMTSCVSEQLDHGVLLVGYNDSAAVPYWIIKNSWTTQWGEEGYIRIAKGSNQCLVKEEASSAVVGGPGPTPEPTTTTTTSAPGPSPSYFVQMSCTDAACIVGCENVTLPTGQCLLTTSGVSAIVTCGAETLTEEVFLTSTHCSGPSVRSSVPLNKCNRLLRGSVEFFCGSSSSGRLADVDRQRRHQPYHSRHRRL
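Detergent-containing run (0.01% Triton X-100) in acetate buffer pH 5.5 with 5 mM DTT: enzyme at 1.5 nM final, 15 min compound preincubation at room temperature, then 2 uM Z-FR-AMC substrate. Activity taken as 60 s fluorescence increase at 360/450 nm.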
Cruzain inh noDet: inhibitors of Trypanosoma cruzi cruzain without detergent. P25779. hit rate 2.3% among 200,000. Potency, µM, for inactives: max response, negative = inhibition, actives largely listed as inhibitors. purified cruzain, Z-FR-AMC fluorescence, no detergent;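 note: plate controls were enzyme without inhibitor for no effect and buffer without enzyme for full effect; nearly all actives have a fitted effect of over 40% in size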
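Purified cruzain at 1.5 nM, pre-incubated 15 min with compound at room temperature in 100 mM sodium acetate pH 5.5, 5 mM DTT, 0.00005% Triton X-100. Reaction started with 2 uM Z-FR-AMC; AMC fluorescence increase over 60 s gives rate.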
* = called active by the depositor; ? = inconclusive. The list is not random: actives were taken first. Their share in the collection is about 2.6%. Calls come from the whole dose curve; as a rule, active = well fitted curve in the direction sought with a large enough effect; inconclusive = small, poorly fitted or top-dose-only effect, or another doubt; inactive = no such curve, though single readings can be large; an effect the other way counts as inactive or inconclusive. Potency is the fitted concentration of half-maximal effect.

SMILES	Cruzain Triton	Cruzain inh noDet
CC(=O)Nc1nc(C)c(-c2csc(Nc3ccc(O)cc3)n2)s1	-28%	13µM*
N#Cc1nc(-c2cccc3ccccc23)oc1NCCN1CCOCC1	-30%	-4%
O=C(Cn1c(=O)n2nc(-c3ccccc3)nc2c2ccccc21)Nc1ccccc1C(F)(F)F	1%	-1%
NC(=S)Nc1nc2ccccc2[nH]c1=O	7.9µM*	?
Nc1ccc(Sc2cc(Cl)nc(N)n2)cc1	6%	13µM*
CN(C)c1ccc(NC(=O)Cn2c(SCc3ccc(F)cc3)nc3ccncc32)cc1	-6%	-4%
Cc1c(Br)c([N+](=O)[O-])nn1CC(=O)Nc1sc2c(c1C(=O)OC(C)C)CCCC2	2%	13µM*
COc1ccc(-c2nc3cnc(OC)nc3n(-c3ccccc3)c2=O)cc1	3%	6%
CCOc1ccccc1-n1nnnc1SCC(=O)Nc1cc2oc3ccccc3c2cc1OC	4%	7.9µM*
COc1cc(NC(=O)CSc2ccc(-c3sc(C)nc3C)nn2)cc(OC)c1	-9%	?
O=c1cc(O)nc(SCc2ccccc2)n1-c1ccc(F)cc1	-8%	-15%
CC[C@H](C)[C@H](N)C1=N[C@H](C(=O)N[C@@H](CC(C)C)C(=O)N[C@@H](CCC(=O)O)C(=O)N[C@@H](C(=O)N[C@H]2CCCCNC(=O)[C@@H](CC(N)=O)NC(=O)[C@@H](CC(=O)O)NC(=O)[C@@H](Cc3cnc[nH]3)NC(=O)[C@@H](Cc3ccccc3)NC(=O)[C@@H]([C@@H](C)CC)NC(=O)[C@@H](CCCN)NC2=O)[C@@H](C)CC)CS1	-13%	?
CCOC(=O)CSc1nc2cc3c(cc2c(=O)n1Cc1ccc(C(=O)NCCc2ccc(OC)c(OC)c2)cc1)OCO3	2%	6%
COc1cc(-c2nc(Cn3nnc(C(=O)Nc4cc(C)cc(C)c4)c3C)c(C)o2)cc(OC)c1OC	0%	?
O=[N+]([O-])c1ccc(N2CCCC2)cc1NC(c1ccccc1)c1ccccc1	6%	10µM*
Cc1c(Br)c([N+](=O)[O-])nn1CCCC(=O)Nc1sc2c(c1C#N)CCC2	-16%	1%
CCCc1cc(=O)[nH]c(SCC(=O)c2cc(C)n(CCOC)c2C)n1	1%	6%
CCc1nnc(NS(=O)(=O)c2ccc(NC(=S)NC(=O)/C=C/c3ccccc3)cc2)s1	25µM*	1%
Cc1cc(C)cc(OCC(=O)NCC(c2ccc(Cl)cc2)N2CCCCC2)c1 (stereo unspecified)	-1%	0%
CCOc1cccc(C(=O)Nc2ccc(N3CCN(S(C)(=O)=O)CC3)cc2)c1	5%	2%
CCOC(=O)c1sc(NC(=O)CSc2nc3c(c(=O)n2-c2ccc(C)cc2)SCC3)c(C(=O)OCC)c1C	-8%	6.3µM*
CCc1cnc2c(c1SCC(=O)c1ccc(Cl)cc1)c(=O)n(C)c(=O)n2C	0%	9%
COc1ccccc1C(N)=S	-2%	1%
Cc1cccc(CNc2ccnc(-c3ccccc3Cl)n2)c1	-9%	17%
Cc1ccc(S(=O)(=O)ON2C(=O)c3ccccc3C2=O)c(C)c1	13µM*	16µM*
SMILES	Cruzain Triton	Cruzain inh noDet
Cc1ccc(NC(=O)CSc2nsc(SCC(=O)Nc3ccc(C)cc3C)c2C#N)c(C)c1	-8%	10µM*
COc1ccccc1CNc1ccnc(-c2cccc(NS(C)(=O)=O)c2)n1	-5%	-6%
Cc1cc(OCc2ccc([N+](=O)[O-])cc2)c2c3c(c(=O)oc2c1)CCCC3	-1%	13µM*
COc1ccc(Oc2ncc3nc(-c4cccc(C#N)c4)c(=O)n(C)c3n2)cc1	1%	3%
COc1ccc(OC)c(Nc2nc(C3CC3)nc3c2nnn3Cc2ccccc2)c1	-10%	-5%
Cc1c(C)n(Cc2ccccc2)c2ccc(C(=O)NCCc3ccccc3Cl)cc12	2%	25µM*
COC(=O)c1ccc(NC(=O)CN2C(=O)CC(c3ccccc3)Sc3ccccc32)cc1 (stereo unspecified)	-3%	-3%
CN1CCc2nc3sc(C(=O)C45CC6CC(CC(C6)C4)C5)c(N)c3cc2C1	?	13µM*
COc1cc2c(cc1NC(=O)CSc1ccccc1)oc1ccccc12	-8%	-3%
CCN(CC)c1ccc(/C=N/Nc2nc3ccccc3[nH]2)cc1	-10%	?
Cc1ccccc1CS(=O)(=O)c1nnc([C@H](Cc2ccccc2)NC(=O)OC(C)(C)C)o1	14µM*	?
O=C1CC(N(CCc2ccccc2)C(=S)Nc2ccccc2)C(=O)N1c1ccccc1 (stereo unspecified)	-1%	-2%
CCOC(=O)c1cccc(Nc2ccc3cc(S(=O)(=O)N4CCCCC4)ccc3n2)c1	-4%	25µM*
Cc1[nH]n(-c2ccccc2)c(=O)c1C(C[N+](=O)[O-])c1ccc(Cl)cc1 (stereo unspecified)	-9%	4%
COc1cc2c(cc1OC)C(c1ccccc1O)N(C1CC(=O)N(c3ccccc3)C1=O)CC2 (stereo unspecified)	-5%	?
CC(=O)NC(Cc1ccccc1)C(=O)N1CCN(C(=O)c2cccs2)CC1 (stereo unspecified)	3%	5%
N/N=C1/CC(=O)NC(=O)N1	0%	-6%
CC(C)(C)c1ccc(-c2nc(SCCCOc3ccccc3)n3[nH]c(=O)cc3n2)cc1	-7%	13µM*
CCOC(=O)c1[nH]c2ccccc2c1NC(=O)c1ccccc1OC	-8%	4%
COc1cccc(CSc2nc3n(n2)C(c2cccs2)C(C(=O)Nc2ccccc2C)=C(C)N3)c1 (stereo unspecified)	3%	17%
CCn1cnc2cc(NS(=O)(=O)c3ccc(C)cc3)ccc21	0%	20%
c1ccc(Nc2nc(N3CCOCC3)nc(N3CCOCC3)n2)cc1	-5%	-5%
Cc1cc(NC(=O)c2cc(-c3ccccc3C)nc3ccccc23)no1	-7%	-14%
COc1cc(CN(C(=O)c2ccccc2[N+](=O)[O-])c2ccccn2)cc(OC)c1OC	-3%	12%
Cc1c(C)n(Cc2ccccc2)c2ccc(C(=O)NCc3ccc(OC(C)C)cc3)cc12	2%	25µM*
SMILES	Cruzain Triton	Cruzain inh noDet
Cc1cc(-n2c(C)cc(C(=O)CN3C(=O)NC4(CCCCC4C)C3=O)c2C)no1 (stereo unspecified)	6%	-30%
O=[N+]([O-])c1ccc(N/N=C/c2ccc[nH]2)cc1	-24%	25µM*
Cn1ccnc1SCC(=O)c1cc2ccccc2o1	-13%	25µM*
COC(=O)c1ccc(OCCOc2ccccc2)cc1	-5%	0%
Nc1c(N=Nc2ccc(-c3ccc(N=Nc4cc(S(=O)(=O)O)c5ccccc5c4N)cc3)cc2)cc(S(=O)(=O)O)c2ccccc12	2.8µM*	?
COCCN(CCOC)S(=O)(=O)c1ccc(C(=O)Nc2nc(C)c(C(C)=O)s2)cc1	-9%	21%
Cc1ccc(C)c(NC(=O)C2CCCN2/C=C/C(=O)C(F)(F)F)c1 (stereo unspecified)	1%	-5%
COc1cc(CCN2C(=O)N[C@@H](c3ccccc3)C(C(C)=O)=C2C)cc(OC)c1OC	-2%	9%
O=C(NCc1cccc(Cl)c1)c1cnc(N2CCCCC2)c2ccccc12	-19%	-13%
COc1ccc(-c2nnc3sc(-c4ccccn4)nn23)cc1	2%	-9%
CC(C)C(=O)OC1=CN(Cc2ccccc2)S(=O)(=O)c2ccccc21	-7%	-14%
Nc1c(S(=O)(=O)O)cc(S(=O)(=O)O)c2ccc(N=Nc3ccccc3)c(O)c12	0%	-7%
CCOC(=O)c1c(-c2cccc([N+](=O)[O-])c2)csc1NC(=O)CCCOc1ccccc1OC	-7%	-10%
